Laboratory results taken from PubChem BioAssay (NCATS).
Records with an inconclusive call do not appear. Activity calls are given as the source filed them. Calls follow the shape of the dose curve; as a rule, active = well fitted inhibition curve with a large enough effect; inconclusive = small, poorly fitted or top-dose-only effect; inactive = flat fitted curve, though single readings scatter. Bridge positions count the residues as written; N and C are the ends. Square brackets hold non-standard residues; d marks the D form. Peptide text beside a SMILES is read from it. * marks the point of attachment. ξ: configuration not given here. ξDab(CH2SO3H) = NC(CCNCS(=O)(=O)O)C(=O)O; Heptanoyl(6-Me) = CC(C)CCCCC(=O)*; Dab = NCC[CH](N)C(=O)O

Assays:
[1] = biological target: Ubiquitin carboxyl-terminal hydrolase 1 (Homo sapiens) (UniProt O94782); assay: Inhibitors of USP1/UAF1: Pilot qHTS (AID 504865); also: nearly all actives have a fitted effect of over 35% in size; also: potency is read from the fitted curve at half-maximal effect
Ubiquitin carboxyl-terminal hydrolase 1 (Homo sapiens), sequence (O94782 whole entry, looked up): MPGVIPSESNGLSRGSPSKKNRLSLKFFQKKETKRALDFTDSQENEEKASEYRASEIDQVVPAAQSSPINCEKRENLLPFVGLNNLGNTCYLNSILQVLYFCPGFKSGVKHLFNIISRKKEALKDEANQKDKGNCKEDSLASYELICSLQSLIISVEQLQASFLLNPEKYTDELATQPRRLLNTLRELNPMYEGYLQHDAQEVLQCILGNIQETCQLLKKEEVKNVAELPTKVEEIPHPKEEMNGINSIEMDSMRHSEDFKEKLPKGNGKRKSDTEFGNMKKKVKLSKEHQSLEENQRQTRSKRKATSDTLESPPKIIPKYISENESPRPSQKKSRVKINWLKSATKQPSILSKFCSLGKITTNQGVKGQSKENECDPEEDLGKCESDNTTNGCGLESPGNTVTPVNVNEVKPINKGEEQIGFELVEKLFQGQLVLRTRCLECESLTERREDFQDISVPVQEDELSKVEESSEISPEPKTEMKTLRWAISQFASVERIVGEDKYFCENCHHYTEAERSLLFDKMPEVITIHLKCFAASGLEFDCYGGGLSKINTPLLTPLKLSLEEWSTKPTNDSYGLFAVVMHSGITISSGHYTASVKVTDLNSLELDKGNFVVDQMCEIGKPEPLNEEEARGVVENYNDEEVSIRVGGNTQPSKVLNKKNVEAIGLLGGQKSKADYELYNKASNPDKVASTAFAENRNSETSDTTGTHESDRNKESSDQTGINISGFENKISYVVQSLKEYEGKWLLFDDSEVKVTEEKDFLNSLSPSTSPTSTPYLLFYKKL
Outline: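 1nM USP1/UAF1 + cpd, 15 min RT; start w/ Ub-Rho 150nM final; kinetic FL 480/540 nm, 6 reads q60 s. Buffer 50mM HEPES pH 7.8, 0.5mM EDTA, 1mM TCEP, 0.01% Tween-20, 0.1 mg/ml BSA.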

[2] = qHTS profiling for inhibitors of Plasmodium falciparum proliferation (AID 504749);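 also: 0% = DMSO vehicle and full inhibition = artemisinin control; nearly all actives have a fitted effect of over 60% in size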; settings: P. falciparum in erythrocytes, SYBR Green DNA, 72 h, at 28.7 µM (top of the series)
Outline: (§1)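 Three-day growth assay of blood-stage parasites in erythrocytes (0.3% parasitemia, 2.5% hematocrit) at 37 C, 5% CO2, quantified by SYBR Green DNA staining after overnight detergent lysis.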

[3] = test system: ATS189; assay: as above; settings: P. falciparum in erythrocytes, SYBR Green DNA, 72 h; series mostly up to 28.7 µM
Outline: as §1

[4] = test system: CP185; assay: as above; settings: P. falciparum in erythrocytes, SYBR Green DNA, 72 h; series mostly up to 28.7 µM
Outline: as §1

[5] = test system: CP201; assay: as above; settings: P. falciparum in erythrocytes, SYBR Green DNA, 72 h; series mostly up to 28.7 µM
Outline: as §1

[6] = test system: CP238; assay: as above; settings: P. falciparum in erythrocytes, SYBR Green DNA, 72 h; series mostly up to 28.7 µM
Outline: as §1

[7] = test system: CP252; assay: as above; settings: P. falciparum in erythrocytes, SYBR Green DNA, 72 h; series mostly up to 28.7 µM
Outline: as §1

[8] = test system: CP265; assay: as above; settings: P. falciparum in erythrocytes, SYBR Green DNA, 72 h; series mostly up to 28.7 µM
Outline: as §1

[9] = test system: CP286; assay: as above; settings: P. falciparum in erythrocytes, SYBR Green DNA, 72 h; series mostly up to 28.7 µM
Outline: as §1

[10] = test system: CP305; assay: as above; settings: P. falciparum in erythrocytes, SYBR Green DNA, 72 h; series mostly up to 28.7 µM
Outline: as §1

[11] = test system: CP325; assay: as above; settings: P. falciparum in erythrocytes, SYBR Green DNA, 72 h; series mostly up to 28.7 µM
Outline: as §1

[12] = test system: DFO2036; assay: as above; settings: P. falciparum in erythrocytes, SYBR Green DNA, 72 h; series mostly up to 28.7 µM
Outline: as §1

[13] = test system: FAB9; assay: as above; settings: P. falciparum in erythrocytes, SYBR Green DNA, 72 h; series mostly up to 28.7 µM
Outline: as §1

[14] = test system: PC15; assay: as above; settings: P. falciparum in erythrocytes, SYBR Green DNA, 72 h; series mostly up to 28.7 µM
Outline: as §1

[15] = test system: PC49; assay: as above; settings: P. falciparum in erythrocytes, SYBR Green DNA, 72 h; series mostly up to 28.7 µM
Outline: as §1

C[C@H]1O[C@@H](O[C@H]2[C@@H](O)C[C@H](O[C@H]3[C@@H](O)C[C@H](O[C@H]4CC[C@]5(C)C6CC[C@]7(C)[C@@H](C8=CC(=O)OC8)CC[C@]7(O)C6CC[C@@H]5C4)O[C@@H]3C)O[C@@H]2C)C[C@H](O)[C@@H]1O (stereo partly specified)
inactive: Potency [1]

COc1cccc2oc(-c3ccccc3)cc(=O)c12
inactive: Potency [1]

CCC(C)C1NC(=O)C(CCNCS(=O)(=O)O)NC(=O)C(NC(=O)C(CCNCS(=O)(=O)O)NC(=O)C(NC(=O)C(CCNCS(=O)(=O)O)NC(=O)CCCCC(C)C)C(C)O)CCNC(=O)C(C(C)O)NC(=O)C(CCNCS(=O)(=O)O)NC(=O)C(CCNCS(=O)(=O)O)NC(=O)C(C(C)CC)NC1=O (stereo unspecified) ({Heptanoyl(6-Me)}-[ξDab(CH2SO3H)]T[ξDab(CH2SO3H)][Dab][ξDab(CH2SO3H)]II[ξDab(CH2SO3H)][ξDab(CH2SO3H)]T; lactam 4-C; configuration not given here)
inactive: activity, negative = inhibition ([2]; parasite line A) -19.4% | activity, negative = inhibition ([2]; parasite line B) 8.48% | Potency [3] | Potency [4] | Potency [5] | Potency [6] | Potency [7] | Potency [8] | Potency [9] | Potency [10] | Potency [11] | Potency [12] | Potency [13] | Potency [14] | Potency [15]
active: Potency [1] 44.7 µM

CC1CCC2[C@](C)(CO)C(O)CC[C@]2(C)C12CCC(CO)(CCO)O2 (stereo partly specified)
inactive: Potency [1]

Cc1csc(-c2nc3ccccc3n2C)n1
inactive: Potency [1]

O=C(O)c1ccccc1-c1c2cc(Br)c(=O)c(Br)c-2oc2c(Br)c(O)c(Br)cc12
inactive: Potency [1] | activity, negative = inhibition ([2]; parasite line A) 7.94% | activity, negative = inhibition ([2]; parasite line B) -13.6% | Potency [3] | Potency [4] | Potency [5] | Potency [6] | Potency [7] | Potency [8] | Potency [9] | Potency [10] | Potency [11] | Potency [12] | Potency [13] | Potency [14] | Potency [15]

O=C(/C=C/c1ccccc1)c1cccs1
inactive: Potency [1]

CCC1NC(=O)C(NC(=O)c2ncccc2O)C(C)OC(=O)C(c2ccccc2)NC(=O)C2CC(=O)CCN2C(=O)C(Cc2ccccc2)N(C)C(=O)C2CCCN2C1=O (stereo unspecified)
inactive: Potency [1] | activity, negative = inhibition ([2]; parasite line A) -20.9% | activity, negative = inhibition ([2]; parasite line B) -28.7% | Potency [3] | Potency [4] | Potency [5] | Potency [6] | Potency [7] | Potency [8] | Potency [9] | Potency [10] | Potency [11] | Potency [12] | Potency [13] | Potency [14] | Potency [15]

COc1cc2c(C(=O)c3ccccc3)c3c4c(cc(OC)c(OC)c4c2cc1OC)CCN3C
active: Potency [1] 25.1 µM

CC(=O)OC1CCC2(C)C(=CCC3C2CCC2(C)C3C[C@@H]3O[C@]32C(C)=O)C1 (stereo partly specified)
inactive: Potency [1]

Cc1ccc2oc(-c3ccccc3)cc(=O)c2c1
inactive: Potency [1]

COc1ccc(/C=C/C(=O)c2cccs2)cc1OC
inactive: Potency [1]

NC(=O)CCC1NC(=O)C(Cc2ccccc2)NC(=O)C(Cc2ccc(O)cc2)NC(=O)CCSSCC(C(=O)N2CCCC2C(=O)NC(CCCN=C(N)N)C(=O)NCC(N)=O)NC(=O)C(CC(N)=O)NC1=O (stereo unspecified)
inactive: Potency [1] | activity, negative = inhibition ([2]; parasite line A) 9.46% | activity, negative = inhibition ([2]; parasite line B) 7.06% | Potency [3] | Potency [4] | Potency [5] | Potency [6] | Potency [7] | Potency [8] | Potency [9] | Potency [10] | Potency [11] | Potency [12] | Potency [13] | Potency [14] | Potency [15]

COc1ccc2c(=O)c(-c3ccccc3)coc2c1
inactive: Potency [1]

O=C1CC(c2ccccc2O)Oc2ccc(O)cc21 (stereo unspecified)
inactive: Potency [1]

CC(C)CC(NC(=O)C(COC(C)(C)C)NC(=O)C(Cc1ccc(O)cc1)NC(=O)C(CO)NC(=O)C(Cc1c[nH]c2ccccc12)NC(=O)C(Cc1cnc[nH]1)NC(=O)C1CCC(=O)N1)C(=O)NC(CCCN=C(N)N)C(=O)N1CCCC1C(=O)NNC(N)=O (stereo unspecified)
inactive: Potency [1] | activity, negative = inhibition ([2]; parasite line A) 11.9% | activity, negative = inhibition ([2]; parasite line B) 5.86% | Potency [3] | Potency [4] | Potency [5] | Potency [6] | Potency [7] | Potency [8] | Potency [9] | Potency [10] | Potency [11] | Potency [12] | Potency [13] | Potency [14] | Potency [15]

CCC(C)C1NC(=O)C(Cc2ccc(O)cc2)NC(=O)C(N)CSSCC(C(=O)N2CCCC2C(=O)NC(CC(C)C)C(=O)NCC(N)=O)NC(=O)C(CC(N)=O)NC(=O)C(CCC(N)=O)NC1=O (stereo unspecified)
inactive: activity, negative = inhibition ([2]; parasite line A) 0.779% | activity, negative = inhibition ([2]; parasite line B) 4.79% | Potency [3] | Potency [4] | Potency [5] | Potency [6] | Potency [7] | Potency [8] | Potency [9] | Potency [10] | Potency [11] | Potency [12] | Potency [13] | Potency [14] | Potency [15]
